Reference: PubChem BioAssay AID1159580 (chemical genetic matrix, 2015)
Values joined by “and” are separate entries in the source; they are usually repeats but may differ in a detail not shown here. Identical values can stand only once. The campaign covered roughly 5,500 compounds. About 2,000 (36%) were called active. Inconclusive results (about 18%) are left out. Cut-off read from the data, not from the text of the source: active = normalized growth mostly below about 0.91 (no sharp cut-off); inconclusive = no clear call, values can overlap the other calls; inactive = mostly above about 0.92. The list shows a part of the results.

Assay: chemical genetic growth profiling, strain panel (AID 1159580);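 note: tested at 20 µM; growth read once vehicle control cultures reached saturation at 30 °C; 1 = growth at the plate median or of vehicle wells; lower values mean less growth of the strain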
Conditions: growth OD

Measured: normalized growth

CCCOc1ccccc1-c1nc2n[nH]nc2c(=O)[nH]1
inactive: S. cerevisiae deletion strains, locus YJL187C, strain SWE1 (second series), hits give low values 0.992 | S. cerevisiae deletion strains, locus YJL187C, strain SWE1, hits give low values 1 | S. cerevisiae deletion strains, locus YJR043C, strain POL32, hits give low values 0.995 | S. cerevisiae deletion strains, locus YJR075W, strain HOC1, hits give low values 0.979 | S. cerevisiae deletion strains, locus YKL009W, strain mrt4, hits give low values 1 | S. cerevisiae deletion strains, locus YKL068W, hits give low values 0.999 | S. cerevisiae deletion strains, locus YKL085W, strain MDH1 (second series), hits give low values 1 | S. cerevisiae deletion strains, locus YKL085W, strain MDH1, hits give low values 1 | S. cerevisiae deletion strains, locus YKL160W, strain elf1, hits give low values 0.974 | S. cerevisiae deletion strains, locus YKL190W, strain CNB1, hits give low values 1 | S. cerevisiae deletion strains, locus YKR001C, strain vps1, hits give low values 1.01 | S. cerevisiae deletion strains, locus YKR026C, strain gcn3, hits give low values 1 | S. cerevisiae deletion strains, locus YKR091W, strain srl3, hits give low values 1 | S. cerevisiae deletion strains, locus YLL001W, strain dnm1, hits give low values 0.995 | S. cerevisiae deletion strains, locus YLL026W, hits give low values 1.01 | S. cerevisiae deletion strains, locus YLL041C, strain sdh2, hits give low values 0.994 | S. cerevisiae deletion strains, locus YLR027C, strain aat2, hits give low values 1.01 | S. cerevisiae deletion strains, locus YLR039C, strain RIC1, hits give low values 1.05 | S. cerevisiae deletion strains, locus YLR058C, strain SHM2, hits give low values 0.997 | S. cerevisiae deletion strains, locus YLR102C, strain apc9, hits give low values 1.01 | S. cerevisiae deletion strains, locus YLR221C, strain rsa3, hits give low values 0.995 | S. cerevisiae deletion strains, locus YLR258W, strain gsy2, hits give low values 1.03 | S. cerevisiae deletion strains, locus YLR262C, strain YPT6 (second series), hits give low values 0.997 | S. cerevisiae deletion strains, locus YLR262C, strain YPT6, hits give low values 1.02 | S. cerevisiae deletion strains, locus YLR268W, strain sec22, hits give low values 1.01 | S. cerevisiae deletion strains, locus YLR320W, strain mms22, hits give low values 1.02 | S. cerevisiae deletion strains, locus YLR330W, strain CHS5, hits give low values 1.01 | S. cerevisiae deletion strains, locus YLR342W, strain FKS1 (second series), hits give low values 1.04 | S. cerevisiae deletion strains, locus YLR342W, strain FKS1, hits give low values 1.01 | S. cerevisiae deletion strains, locus YLR357W, strain rsc2, hits give low values 1.01 | S. cerevisiae deletion strains, locus YLR370C, strain arc18, hits give low values 0.996 | S. cerevisiae deletion strains, locus YLR371W, strain rom2, hits give low values 1.02 | S. cerevisiae deletion strains, locus YLR384C, strain iki3, hits give low values 1 | S. cerevisiae deletion strains, locus YLR418C, strain cdc73, hits give low values 1.02 | S. cerevisiae deletion strains, locus YML016C, strain PPZ1, hits give low values 1 | S. cerevisiae deletion strains, locus YML032C, strain rad52, hits give low values 1.02 | S. cerevisiae deletion strains, locus YML120C, strain ndi1, hits give low values 0.997 | S. cerevisiae deletion strains, locus YML124C, strain tub3, hits give low values 1 | S. cerevisiae deletion strains, locus YMR058W, strain fet3, hits give low values 1.01 | S. cerevisiae deletion strains, locus YMR078C, strain ctf18, hits give low values 1.01 | S. cerevisiae deletion strains, locus YMR125W, strain sto1, hits give low values 1.01 | S. cerevisiae deletion strains, locus YMR129W, hits give low values 1 | S. cerevisiae deletion strains, locus YMR205C, strain PFK2, hits give low values 1.03 | S. cerevisiae deletion strains, locus YMR223W, strain ubp8, hits give low values 1.01 | S. cerevisiae deletion strains, locus YMR231W, strain pep5, hits give low values 1.01 | S. cerevisiae deletion strains, locus YMR307W, strain GAS1, hits give low values 1.08 and 0.984 | S. cerevisiae deletion strains, locus YNL067W, strain RPL9B, hits give low values 1 | S. cerevisiae deletion strains, locus YNL071W, strain lat1, hits give low values 1 | S. cerevisiae deletion strains, locus YNL153C, strain GIM3, hits give low values 1.04 | S. cerevisiae deletion strains, locus YNL175C, strain NOP13, hits give low values 1.02 | S. cerevisiae deletion strains, locus YNL197C, strain WHI3, hits give low values 1.01 | S. cerevisiae deletion strains, locus YNL209W, strain ssb2, hits give low values 1 | S. cerevisiae deletion strains, locus YNL224C, strain SQS1, hits give low values 1 | S. cerevisiae deletion strains, locus YNL233W, strain BNI4, hits give low values 0.995 | S. cerevisiae deletion strains, locus YNL248C, strain rpa49, hits give low values 0.957 | S. cerevisiae deletion strains, locus YNL250W, strain rad50, hits give low values 1 | S. cerevisiae deletion strains, locus YNL271C, strain bni1, hits give low values 1.01 | S. cerevisiae deletion strains, locus YNL298W, strain CLA4, hits give low values 1.02 | S. cerevisiae deletion strains, locus YNL307C, strain MCK1, hits give low values 1.02 | S. cerevisiae deletion strains, locus YNL322C, strain KRE1 (second series), hits give low values 0.998 | S. cerevisiae deletion strains, locus YNR049C, strain mso1, hits give low values 1 | S. cerevisiae deletion strains, locus YNR052C, strain pop2, hits give low values 1.01 | S. cerevisiae deletion strains, locus YOL006C, strain TOP1, hits give low values 1 | S. cerevisiae deletion strains, locus YOL012C, strain htz1 1.16 | S. cerevisiae deletion strains, locus YOL147C, strain pex11, hits give low values 1.01 | S. cerevisiae deletion strains, locus YOR001W, strain rrp6, hits give low values 0.971 | S. cerevisiae deletion strains, locus YOR061W, strain CKA2, hits give low values 1.01 | S. cerevisiae deletion strains, locus YOR069W, strain VPS5, hits give low values 1 | S. cerevisiae deletion strains, locus YOR070C, strain gyp1, hits give low values 0.999 | S. cerevisiae deletion strains, locus YOR080W, strain dia2, hits give low values 1.01 | S. cerevisiae deletion strains, locus YOR083W, strain WHI5 (second series), hits give low values 1.02 | S. cerevisiae deletion strains, locus YOR083W, strain WHI5, hits give low values 0.962 | S. cerevisiae deletion strains, locus YOR106W, strain vam3, hits give low values 0.981 | S. cerevisiae deletion strains, locus YOR136W, strain idh2, hits give low values 1.01 | S. cerevisiae deletion strains, locus YOR144C, strain elg1, hits give low values 1.01 | S. cerevisiae deletion strains, locus YOR184W, strain ser1, hits give low values 1.01 | S. cerevisiae deletion strains, locus YOR265W, strain rbl2, hits give low values 1 | S. cerevisiae deletion strains, locus YOR270C, strain vph1, hits give low values 0.98 | S. cerevisiae deletion strains, locus YOR290C, strain snf2, hits give low values 0.992 | S. cerevisiae deletion strains, locus YOR316C, strain cot1, hits give low values 1.01 | S. cerevisiae deletion strains, locus YPL051W, strain arl3, hits give low values 0.991 | S. cerevisiae deletion strains, locus YPL078C, strain atp4, hits give low values 0.981 | S. cerevisiae deletion strains, locus YPL106C, strain sse1, hits give low values 1.02 | S. cerevisiae deletion strains, locus YPL240C, strain hsp82, hits give low values 1.01 | S. cerevisiae deletion strains, locus YPR119W, strain clb2, hits give low values 1.01 | S. cerevisiae deletion strains, locus YPR141C, strain kar3, hits give low values 1 | S. cerevisiae deletion strains, locus YPR163C, strain tif3, hits give low values 1.02 | S. cerevisiae deletion strains, locus YPR167C, strain met16, hits give low values 1.02 | S. cerevisiae deletion strains, strain wtn01, hits give low values 1.02 | S. cerevisiae strains, strain wild type, hits give low values 1.01
